Bioassay records: PubChem, several laboratories
NSD2 inh = NSD2 (human) methyltransferase inhibition. 310,000 tested, 0.54% active. AID 743445. NSD2 peptide methylation, AlphaScreen, 120 min. inhibition, % at 12.5 µM. O96028; in the data active = inhibition above about 50%
Pemphigus Ab inh = blocks pemphigus antibody binding to human desmoglein-3 | DSG3-coupled beads, scFv-anti-DSG3-GFP binding, flow cytometry; stronger effect = lower value | binding (percent of control), % at 10 µM | 310,000 tested, 0.48% active | AID 588358;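 active = binding more than 3 SD below its plate's average and above zero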;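 also: hits lower antibody fragment binding to DSG3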
Target sequence (P32926 whole entry, looked up, the tested form may be a part): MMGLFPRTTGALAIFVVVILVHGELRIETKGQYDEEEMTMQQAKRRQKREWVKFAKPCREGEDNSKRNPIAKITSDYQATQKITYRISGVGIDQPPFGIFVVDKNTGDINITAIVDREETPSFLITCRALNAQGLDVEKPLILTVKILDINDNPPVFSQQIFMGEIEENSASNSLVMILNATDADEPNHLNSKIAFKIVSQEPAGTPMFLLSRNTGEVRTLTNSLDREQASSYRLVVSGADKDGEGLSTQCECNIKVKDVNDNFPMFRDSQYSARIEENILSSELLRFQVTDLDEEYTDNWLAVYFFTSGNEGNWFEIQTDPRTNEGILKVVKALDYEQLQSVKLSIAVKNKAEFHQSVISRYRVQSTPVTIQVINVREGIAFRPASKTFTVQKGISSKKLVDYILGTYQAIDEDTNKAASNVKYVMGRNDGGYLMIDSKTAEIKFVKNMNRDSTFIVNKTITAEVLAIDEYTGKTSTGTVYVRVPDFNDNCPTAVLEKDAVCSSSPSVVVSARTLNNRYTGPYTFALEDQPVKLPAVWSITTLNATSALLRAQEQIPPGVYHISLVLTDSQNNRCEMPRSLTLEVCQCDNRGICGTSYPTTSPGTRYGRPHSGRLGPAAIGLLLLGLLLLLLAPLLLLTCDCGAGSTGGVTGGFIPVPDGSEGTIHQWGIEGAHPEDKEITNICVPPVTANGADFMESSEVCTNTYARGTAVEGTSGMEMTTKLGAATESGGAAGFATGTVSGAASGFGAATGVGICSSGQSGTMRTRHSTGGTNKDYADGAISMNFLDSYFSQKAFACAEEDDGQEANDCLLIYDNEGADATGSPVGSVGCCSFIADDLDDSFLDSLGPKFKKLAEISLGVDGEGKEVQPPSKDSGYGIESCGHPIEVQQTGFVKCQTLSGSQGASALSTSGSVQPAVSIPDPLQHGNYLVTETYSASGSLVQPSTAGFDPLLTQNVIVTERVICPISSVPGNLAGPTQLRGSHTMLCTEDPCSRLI
ATG4B inh = blocks human ATG4B protease cleavage of LC3 substrate. Q9Y4P1. ATG4B cleavage of LC3-PLA2, NBD-HPC fluorescence, 1 h. inhibition, % at 8.33 µM. 340,000 tested, 0.51% active. AID 504462; in the data active = inhibition above about 40%
CaV13 FRET inh = Primary screen for inhibitors of IQ motif and Ca2+-dependent inactivation inhibitor domain binding in CACNA1D, Förster resonance energy transfer in living cells, …; AID 743397; inhibition, % at 12.3 µM; HEK cells, CFP/YFP FRET ICDI-IQ, plate reader, 10 min; percent FRET-ratio fall versus neutral wells; 340,000 tested, 0.098% active;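 active = mean replicate inhibition of at least 30% and at least 1% of replicates passing that level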;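 also: 0% = median of the neutral control wells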
Vif imaging = inhibitors of HIV Vif; HEK293T cells, Vif self-association by quenched fluorescence, imaging, 24 h; inhibition, % at 7.49 µM; 340,000 tested, 0.35% active; in the data active = inhibition above about 50%, passing the limit was not always enough
N-glyco inh = N-linked glycosylation inhibition; 360,000 tested, 0.23% active; reporter increase, % at 12.5 µM; AID 588692; D54 ERlucT glycosylation luciferase reporter, 24 h; percent of 100 nM tunicamycin response;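 active = mean luciferase reporter signal, scaled so untreated is 0 and the glycosylation-blocking control 100, at or above a set limit in every replicate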;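 also: luciferase carries N-glycosylation sites so blocking glycosylation raises the light; 0% = median of neutral control wells and 100% = median of 100 nM tunicamycin wells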
Active calls of the source: *; . = no result shown; + = active, no number. Most compounds without a hit are left out; they make up all but 1.9% or so of the library.

SMILES | NSD2 inh | Pemphigus Ab inh | ATG4B inh | CaV13 FRET inh | Vif imaging | N-glyco inh
O=C(/C=C/c1ccco1)N1CCC(Cc2ccccc2)CC1 | . | 91.4 | 4.4 | -6.7 | 64.9* | 2.2
CCOC(=O)c1c(C)nc(C)c(C(=O)OCC)c1-c1ccccc1 | -0.2 | 99.2 | 4.3 | -8.0 | 1.2 | 0.8
O=C(/C=C/c1ccc(O)cc1)c1ccc(NC2=C(N3CCCCC3)C(=O)c3ccccc3C2=O)cc1 | 13.3 | 121.0 | 5.7 | -7.5 | -1.9 | -14.4
CCC(CC)c1nnc(NC(=O)c2ccc3ccccc3n2)s1 | -1.5 | 12.7* | 3.6 | . | . | -3.4
O=C1CCC/C(=N/NC(=O)c2ccc(NS(=O)(=O)c3cccs3)cc2)C1 | 8.7 | 98.2 | 1.8 | -3.4 | 51.7* | -0.4
O=C(O)Cc1ccc(O)c(F)c1 | . | 67.8* | -6.7 | -4.1 | -6.7 | 0.8
CCCCCCC[C@@H](C/C=C/CCC(=O)N(C)C/C(=C/Cl)C/C(=C\C(=O)N1CC(OC)=CC1=O)OC)OC | . | 123.0 | 3.4 | -4.8 | . | 77.4*
COc1cc2c(cc1OC)C(=O)C(Br)CC2 (stereo not drawn) | 139.8* | 95.4 | . | . | 6.9 | 12.9
Cn1c(=N)n(CC(=O)c2ccc(Cl)c(Cl)c2)c2ccccc21 | -1.3 | 95.6 | 7.1 | -4.1 | -18.6 | -18.0
COc1cc(C2Nc3ccccc3C(=O)N2c2ccc3c(c2)OCCO3)ccc1OCC(C)C (stereo not drawn) | 0.4 | 106.2 | 16.0 | -2.4 | 5.4 | -17.0
Cc1cc(C)cc(NC(=S)N(C)C)c1 | 0.6 | . | -3.1 | 6.7 | -1.9 | 1.4
CCOC(=O)C1CCN(C(=O)COc2ccc(Cl)cc2Cl)CC1 | -1.7 | 101.5 | -10.4 | -7.2 | 1.6 | 0.9
Cc1ccc(NC(=O)c2sc(N)nc2-c2ccc([N+](=O)[O-])cc2)cc1C | -2.6 | 62.9* | -10.4 | -2.7 | -0.4 | -0.6
CS(=O)(=O)N1CCN(c2ccc([N+](=O)[O-])c(NCc3cccnc3)c2)CC1 | 4.9 | 24.8* | -3.1 | -4.1 | -5.5 | 1.1
Cc1cc(C)c2c(N)c3cccc(C)c3nc2n1 | 8.5 | 103.6 | -1.6 | 0.5 | . | 103.5*
COc1cc(C(=O)CSc2nnc(-c3ccc(O)cc3)n2CC2CCCO2)ccc1NC(C)=O (stereo not drawn) | 10.4 | 101.3 | -1.5 | -5.1 | 4.6 | 0.8
O=C(NCc1cccnc1)NC1(C(F)(F)F)Oc2ccc(Cl)cc2O1 (stereo not drawn) | . | 98.0 | 7.6 | . | 137.3* | -8.9
CC(C)C(NC(=O)C1CCCCC1)C(=O)NC1CCCC(C)C1C (stereo not drawn) | . | 105.7 | -1.2 | . | -8.5 | 2.7
Nc1nnn(CC(=O)N/N=C/c2cccc(Cl)c2)n1 | -0.8 | 77.5* | -11.9 | -5.4 | 60.5* | 2.6
CCOC(=O)C(NC(=O)c1ccccc1)(OCC1(CC)COC1)C(F)(F)F (stereo not drawn) | 4.6 | 114.3 | -7.1 | 41.2* | 3.5 | 0.0
COc1ccc(Cc2nc3ccc(C(=O)N(C)CCn4ccnc4)cc3o2)cc1OC | -1.0 | . | 6.5 | -7.1 | -6.1 | -0.4
CCOC(=O)CSc1nc(-c2ccccc2)nc2ccc(C)cc12 | -1.0 | 76.5* | 5.0 | 5.8 | -1.7 | 0.3
CN(CC/C=C1/c2ccccc2CSc2ccccc21)CCCO | 6.2 | 101.9 | 16.6 | -3.6 | -9.9 | 0.0
CCN1CCSc2ccc(C(=O)NCc3ccc(OC(C)C)cc3)cc21 | . | 107.2 | -8.2 | -4.4 | -3.5 | 0.1
COC(=O)c1ccc(NC(=S)NCCC2=CCCCC2)cc1 | . | 106.0 | 4.2 | -2.4 | -9.3 | -1.4
SMILES | NSD2 inh | Pemphigus Ab inh | ATG4B inh | CaV13 FRET inh | Vif imaging | N-glyco inh
CCCCOc1ccc(C(=O)OCC(=O)NC2CCCC2)cc1 | -4.0 | 99.7 | -2.1 | -4.4 | -4.5 | 1.6
Cc1cc(-c2nnc3n2N=C(c2ccc(-c4ccccc4)cc2)CS3)n[nH]1 | 3.1 | 101.7 | -26.7 | -2.1 | -4.1 | 37.3*
O=C1CCC/C(=N/NC(=O)c2cc(NS(=O)(=O)c3cccs3)cc(NS(=O)(=O)c3cccs3)c2)C1 | 32.3 | 103.3 | -6.3 | -15.8 | 0.9 | 1.5
CCC(C)n1c(=N)c(C#N)cc2c(=O)n3cccc(C)c3nc21 (stereo not drawn) | . | 93.8 | 1.9 | + | -7.1 | 3.1
CC(C)=CCC/C(C)=C/CNC(=O)CC1C[C@H](C(=O)N(C(C)C)C(C)C)[C@@]2(C)c3[nH]c4ccccc4c3CCN2C1=O (stereo partly drawn) | . | 102.4 | 5.1 | -5.3 | . | -7.9
O=C(CCC(=O)c1ccccc1)Nc1ccccc1 | 0.5 | 79.9* | -6.4 | -5.3 | 2.1 | 2.3
Cc1cc(Cl)c(OCCCn2ccnc2)c(Br)c1 | 5.7 | 99.0 | -1.5 | -5.0 | . | 0.2
O=C(Cc1cccc2ccccc12)N/N=C/c1ccc2cccc(O)c2n1 | -0.3 | 58.7* | 9.8 | 9.2 | 4.3 | 4.5
COc1c(C=O)c2c(c(OC)c1OC)-c1ccc(OC)c(=O)cc1C(NC(C)=O)CC2 (stereo not drawn) | 0.2 | 88.9 | -1.3 | -11.6 | 89.5* | 10.3
COc1cc2[nH]c(=O)n(CCCC(=O)NC3CCCCC3)c(=O)c2cc1OC | . | 112.1 | -3.7 | . | 55.2* | -0.4
CCCCN(C(=O)c1ccc([N+](=O)[O-])s1)c1c(N)n(CCCC)c(=O)[nH]c1=O | 19.7 | 99.7 | -2.7 | -5.6 | 2.0 | 0.3
Cc1ccccc1OCc1nnc(SCC(=O)Nc2c(C)n(C)n(-c3ccccc3)c2=O)n1-c1ccccc1 | 0.1 | 105.5 | -1.7 | -6.9 | -14.9 | 1.0
Cc1cccc(C)c1N=Nc1c(C)cc(O)cc1C | 57.7* | 117.6 | 8.8 | -18.5 | 0.8 | -2.6
O=C(Nc1ccccc1F)C1CCCC1 | 7.1 | 100.4 | -7.2 | -21.0 | -14.7 | -0.7
C=CCn1c(=N)c(C(=O)NCCCOC)cc2c(=O)n3cccc(C)c3nc21 | 1.6 | . | -7.1 | . | 5.0 | 2.7
Cc1ccc(O)c(NC(=O)CSc2ccc(Cl)cc2)c1 | -1.8 | 3.0* | -1.9 | -5.8 | -12.9 | -2.4
O=C1C(Nc2ccccc2)=C(N2CCCCC2)C(=O)c2ccccc21 | 93.6* | 107.8 | -1.7 | -6.8 | 24.7 | -10.6
CC(C)(C)NC(=O)CSc1nc(O)cc(=O)n1-c1ccccc1 | -1.5 | 101.4 | 8.1 | -8.7 | 94.1* | 2.3
CCOC(=O)CSc1nnc(-c2ccc(NS(=O)(=O)c3ccc(C)cc3)cc2)o1 | . | 98.4 | -5.1 | -5.5 | 9.4 | 2.1
CCOC(=O)c1csc(-c2csc(CCNC(=O)c3ccccc3)n2)n1 | 0.0 | 104.0 | . | -4.8 | 50.8* | -2.6
